This passage reports outcome results from PubChem BioAssay (NCATS).

Inconclusive results are not listed. Calls of active or inactive are those of the source. The call rests on the fitted dose curve; in most records, active means well fitted curve in the direction sought with a large enough effect; inconclusive means small, poorly fitted or top-dose-only effect, or another doubt; inactive means no such curve, though single readings can be large; an effect the other way counts as inactive or inconclusive.

For assay [1], the target named is ATP-dependent 6-phosphofructokinase (Trypanosoma brucei brucei) (UniProt O15648). Put plainly: qHTS Validation Assay to Find Inhibitors of T. brucei phosphofructokinase (AID 485368). The note with it: T. brucei PFK enzyme assay, qHTS 7-point titration; at 57.5 µM (top of the series). An outline of the steps:
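Steps: substrate mix (0.5 mM F6P, 0.1 mM ATP, MgCl2, TEA pH 8.0); compound; 1.25 nM T. brucei PFK; 45 min RT; ATP depletion 10 min; ADP-to-ATP detection 10 min; luminescence read; curve fitting and classification.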

Assay [2] is described as follows: Quantitative high throughput screen for delayed death inhibitors of the malarial parasite plastid, 96 hour incubation (AID 488745).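 Further: luciferase-expressing P. falciparum in erythrocytes at 2% hematocrit and 0.1% parasitemia; nearly all actives have a fitted effect of over 70% in size.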 An outline of the steps:
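Infected erythrocytes were added to compound in Albumax-supplemented RPMI 1640 at 0.1% parasitemia and 2% hematocrit (final), incubated 96 h at 37 C under 5% CO2, then luciferase reagent was added and luminescence measured.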

Assay [3] in a line: Quantitative high throughput screen for delayed death inhibitors of the malarial parasite plastid, 48 hour incubation (AID 488752). Further: nearly all actives have a fitted effect of over 65% in size. The method in brief:
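Readout is firefly luciferase luminescence from a reporter integrated into the parasite genome, with lower signal taken as inhibited growth. Infected red cells (0.1% parasitemia, 2% hematocrit final) are cultured with compound for one 48 h cycle at 37 C.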

Chain of ATP-dependent 6-phosphofructokinase (Trypanosoma brucei brucei) (O15648 whole entry, looked up): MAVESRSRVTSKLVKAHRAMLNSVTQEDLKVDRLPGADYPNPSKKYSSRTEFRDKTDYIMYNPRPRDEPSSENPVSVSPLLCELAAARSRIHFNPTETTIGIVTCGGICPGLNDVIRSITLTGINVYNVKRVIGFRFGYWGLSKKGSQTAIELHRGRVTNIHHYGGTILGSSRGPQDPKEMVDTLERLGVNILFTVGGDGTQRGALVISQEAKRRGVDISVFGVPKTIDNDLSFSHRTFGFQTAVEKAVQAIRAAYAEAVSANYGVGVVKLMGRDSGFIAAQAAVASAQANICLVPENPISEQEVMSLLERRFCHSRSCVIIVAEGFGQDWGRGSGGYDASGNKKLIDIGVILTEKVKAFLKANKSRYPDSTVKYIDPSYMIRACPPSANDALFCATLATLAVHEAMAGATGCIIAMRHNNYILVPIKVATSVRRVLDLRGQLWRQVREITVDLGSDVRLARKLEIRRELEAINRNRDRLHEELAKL

`CCOC(=O)[C@H](CCc1ccccc1)N[C@@H](C)C(=O)N1[C@H](C(=O)O)C[C@H]2CCCC[C@@H]21`: the outcome in assay [1] was inactive.

Turning to `CN=C(N)NCCC[C@H](N)C(=O)O`, the molecule was called inactive in assay [1].

As to `CC(=O)OCC1=C(C(=O)O)N2C(=O)[C@@H](NC(=O)CSc3ccncc3)[C@H]2SC1`, the molecule was classed as inactive in assay [2] and in assay [3].

For the molecule `NC(N)=NCc1cccc(I)c1`, the call in assay [3] was inactive.
